Reference: PubChem BioAssay AID1159580 (chemical genetic matrix, 2015)
About 2,000 (36%) of roughly 5,500 compounds were called active. Another 18% or so got no clear call; they are omitted. No stated cut-off is given here; in the data, active means normalized growth mostly below about 0.91 (no sharp cut-off); inconclusive means no clear call, values can overlap the other calls; inactive means mostly above about 0.92. The list shows a part of the results.

Assay: chemical genetic growth profiling, strain panel (AID 1159580);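 further: tested at 20 µM; growth read once vehicle control cultures reached saturation at 30 °C; 1 = growth at the plate median or of vehicle wells; lower values mean less growth of the strain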
Conditions: growth OD
[1] = S. cerevisiae deletion strains, locus YAL013W, strain DEP1, hits give low values
[2] = S. cerevisiae deletion strains, locus YAL040C, strain CLN3, hits give low values
[3] = S. cerevisiae deletion strains, locus YCL061C, strain MRC1 (second series), hits give low values
[4] = S. cerevisiae deletion strains, locus YDR150W, strain NUM1, hits give low values
[5] = S. cerevisiae deletion strains, locus YDR363W, strain ESC2, hits give low values
[6] = S. cerevisiae deletion strains, locus YER002W, strain NOP16, hits give low values
[7] = S. cerevisiae deletion strains, locus YGR078C, strain PAC10, hits give low values
[8] = S. cerevisiae deletion strains, locus YJR075W, strain HOC1, hits give low values
[9] = S. cerevisiae deletion strains, locus YMR263W, strain SAP30, hits give low values
[10] = S. cerevisiae deletion strains, locus YMR307W, strain GAS1, hits give low values
[11] = S. cerevisiae deletion strains, locus YNL153C, strain GIM3, hits give low values
[12] = S. cerevisiae deletion strains, locus YNL175C, strain NOP13, hits give low values
[13] = S. cerevisiae deletion strains, locus YNL197C, strain WHI3, hits give low values
[14] = S. cerevisiae deletion strains, locus YNL224C, strain SQS1, hits give low values
[15] = S. cerevisiae deletion strains, locus YNL322C, strain KRE1, hits give low values
[16] = S. cerevisiae deletion strains, locus YOR083W, strain WHI5 (second series), hits give low values
[17] = S. cerevisiae deletion strains, locus YPL055C, strain LGE1, hits give low values

Measured: normalized growth

N#CC(=C(\N)Sc1ccccc1N)/C(C#N)=C(/N)Sc1ccccc1N
inactive: [1] 0.988 | [2] 0.974 | [3] 1.01 | [4] 1.01 | [5] 1 | [6] 1 | [7] 0.99 | [8] 0.97 | [9] 1 | [10] 0.995 | [11] 0.923 | [12] 0.981 | [13] 0.971 | [14] 0.973 | [15] 0.988 | S. cerevisiae deletion strains, locus YPL241C, strain CIN2, hits give low values 1.01
active: [16] 0.763

Cc1nc(N=Nc2cc(S(=O)(=O)O)c3cc([N+](=O)[O-])cc(S(=O)(=O)O)c3c2)c(COP(=O)(O)O)c(C=O)c1O
inactive: [1] 0.999 | [2] 1.02 | [3] 1 | [4] 0.995 | [5] 1.01 | [6] 1.02 | [7] 1 | [8] 1 | [12] 0.997 | [13] 1 | [14] 1.01 | [16] 1.01 | [17] 1.02

NC(N)=Nc1ccc(Cl)cc1
active: S. cerevisiae deletion strains, locus YJR043C, strain POL32, hits give low values 1.17 [resistant] | S. cerevisiae deletion strains, locus YOR069W, strain VPS5, hits give low values 1.11 [resistant]
inactive: [1] 1.01 | S. cerevisiae deletion strains, locus YBR021W, strain FUR4, hits give low values 1.01 | S. cerevisiae deletion strains, locus YBR229C, strain ROT2, hits give low values 1.01 | S. cerevisiae deletion strains, locus YCL029C, strain bik1, hits give low values 1 | S. cerevisiae deletion strains, locus YDL035C, strain GPR1, hits give low values 1.02 | S. cerevisiae deletion strains, locus YDL074C, strain BRE1, hits give low values 1.04 | S. cerevisiae deletion strains, locus YDL101C, strain DUN1, hits give low values 1.03 | S. cerevisiae deletion strains, locus YDL134C, strain PPH21, hits give low values 1.02 | S. cerevisiae deletion strains, locus YDL185W, strain tfp1, hits give low values 1.01 | S. cerevisiae deletion strains, locus YDL192W, strain arf1, hits give low values 1.01 | S. cerevisiae deletion strains, locus YDR101C, strain arx1, hits give low values 0.99 | [4] 1.02 | S. cerevisiae deletion strains, locus YDR162C, strain NBP2, hits give low values 1.02 | S. cerevisiae deletion strains, locus YDR318W, strain mcm21, hits give low values 0.997 | S. cerevisiae deletion strains, locus YDR388W, hits give low values 0.997 | S. cerevisiae deletion strains, locus YDR502C, strain sam2, hits give low values 1 | S. cerevisiae deletion strains, locus YER110C, hits give low values 0.996 | S. cerevisiae deletion strains, locus YER155C, strain BEM2, hits give low values 1.01 | S. cerevisiae deletion strains, locus YER167W, strain BCK2, hits give low values 1.03 | S. cerevisiae deletion strains, locus YGL078C, strain dbp3, hits give low values 0.996 | S. cerevisiae deletion strains, locus YGL086W, strain mad1, hits give low values 1 | S. cerevisiae deletion strains, locus YGL248W, strain PDE1, hits give low values 1.01 | [7] 1.02 | S. cerevisiae deletion strains, locus YGR135W, strain pre9, hits give low values 0.998 | S. cerevisiae deletion strains, locus YGR229C, strain SMI1, hits give low values 1.03 | S. cerevisiae deletion strains, locus YGR252W, strain gcn5, hits give low values 0.972 | S. cerevisiae deletion strains, locus YHR030C, strain SLT2, hits give low values 1 | S. cerevisiae deletion strains, locus YHR079C, strain IRE1 (second series), hits give low values 1 | S. cerevisiae deletion strains, locus YHR094C, strain hxt1, hits give low values 0.988 | S. cerevisiae deletion strains, locus YHR129C, strain ARP1, hits give low values 1.01 | S. cerevisiae deletion strains, locus YHR200W, strain rpn10, hits give low values 0.999 | S. cerevisiae deletion strains, locus YIL066C, strain RNR3, hits give low values 1.02 | S. cerevisiae deletion strains, locus YIL073C, strain SPO22, hits give low values 1.09 | S. cerevisiae deletion strains, locus YIL125W, strain kgd1, hits give low values 1 | S. cerevisiae deletion strains, locus YIR030C, strain dcg1, hits give low values 0.992 | S. cerevisiae deletion strains, locus YJL095W, strain BCK1, hits give low values 1.02 | S. cerevisiae deletion strains, locus YJL134W, strain LCB3, hits give low values 1.01 | S. cerevisiae deletion strains, locus YJL168C, strain set2, hits give low values 1 | S. cerevisiae deletion strains, locus YJL187C, strain SWE1 (second series), hits give low values 1.01 | [8] 1.01 | S. cerevisiae deletion strains, locus YKL009W, strain mrt4, hits give low values 0.987 | S. cerevisiae deletion strains, locus YKL068W, hits give low values 0.988 | S. cerevisiae deletion strains, locus YKL085W, strain MDH1 (second series), hits give low values 1.01 | S. cerevisiae deletion strains, locus YKL085W, strain MDH1, hits give low values 1.01 | S. cerevisiae deletion strains, locus YKL190W, strain CNB1, hits give low values 1.02 | S. cerevisiae deletion strains, locus YKR001C, strain vps1, hits give low values 0.999 | S. cerevisiae deletion strains, locus YLR039C, strain RIC1, hits give low values 1.1 | S. cerevisiae deletion strains, locus YLR058C, strain SHM2, hits give low values 1.01 | S. cerevisiae deletion strains, locus YLR102C, strain apc9, hits give low values 0.998 | S. cerevisiae deletion strains, locus YLR262C, strain YPT6, hits give low values 1.07 | S. cerevisiae deletion strains, locus YLR268W, strain sec22, hits give low values 0.996 | S. cerevisiae deletion strains, locus YLR330W, strain CHS5, hits give low values 1.02 | S. cerevisiae deletion strains, locus YLR342W, strain FKS1 (second series), hits give low values 1.05 | S. cerevisiae deletion strains, locus YLR371W, strain rom2, hits give low values 0.996 | S. cerevisiae deletion strains, locus YLR418C, strain cdc73, hits give low values 1 | S. cerevisiae deletion strains, locus YML016C, strain PPZ1, hits give low values 1.02 | S. cerevisiae deletion strains, locus YML032C, strain rad52, hits give low values 0.961 | S. cerevisiae deletion strains, locus YML124C, strain tub3, hits give low values 0.99 | S. cerevisiae deletion strains, locus YMR078C, strain ctf18, hits give low values 0.995 | S. cerevisiae deletion strains, locus YMR223W, strain ubp8, hits give low values 0.998 | [9] 1.02 | [10] 1.01 | S. cerevisiae deletion strains, locus YNL067W, strain RPL9B, hits give low values 1.01 | S. cerevisiae deletion strains, locus YNL128W, strain TEP1, hits give low values 1.05 | [11] 1.02 | S. cerevisiae deletion strains, locus YNL233W, strain BNI4, hits give low values 1.01 | S. cerevisiae deletion strains, locus YNL250W, strain rad50, hits give low values 0.984 | S. cerevisiae deletion strains, locus YNL271C, strain bni1, hits give low values 1 | S. cerevisiae deletion strains, locus YNL298W, strain CLA4, hits give low values 0.997 | S. cerevisiae deletion strains, locus YNL307C, strain MCK1, hits give low values 1 | [15] 1.01 | S. cerevisiae deletion strains, locus YNR052C, strain pop2, hits give low values 0.993 | S. cerevisiae deletion strains, locus YOL006C, strain TOP1, hits give low values 1.18 | S. cerevisiae deletion strains, locus YOL012C, strain htz1 1.11 | S. cerevisiae deletion strains, locus YOL147C, strain pex11, hits give low values 0.995 | S. cerevisiae deletion strains, locus YOR061W, strain CKA2, hits give low values 1.02 | S. cerevisiae deletion strains, locus YOR136W, strain idh2, hits give low values 0.997 | S. cerevisiae deletion strains, locus YOR144C, strain elg1, hits give low values 0.984 | S. cerevisiae deletion strains, locus YOR184W, strain ser1, hits give low values 1.02 | S. cerevisiae deletion strains, locus YOR316C, strain cot1, hits give low values 1 | [17] 1.05 | S. cerevisiae deletion strains, locus YPR119W, strain clb2, hits give low values 0.988 | S. cerevisiae deletion strains, locus YPR141C, strain kar3, hits give low values 0.997 | S. cerevisiae deletion strains, locus YPR163C, strain tif3, hits give low values 0.997 | S. cerevisiae deletion strains, locus YPR167C, strain met16, hits give low values 0.997 | S. cerevisiae deletion strains, strain wtn01, hits give low values 0.999 | S. cerevisiae strains, strain wild type, hits give low values 1.01
